Rows were chosen to be rich in hits. Some 9.9% of all compounds tested hit in one or more screens of this group.
KB-3-1 tox: KB-3-1 parental cell cytotoxicity | 400,000 tested, 1.4% active | KB-3-1 viability, CellTiter-Glo ATP luminescence, 72 h | Potency, µM (doses to about 46.1 µM), usual class: cytotoxic; further: potency means the concentration at half of the fitted maximal effect; on the % scale 0 is the no-effect control and ±100 the full control effect; nearly all actives have a fitted effect of over 60% in size
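Cytotoxicity measured as CellTiter-Glo luminescence after 72 h at 37 C. Compound titrations were pinned onto drug-naive KB-3-1 parental adenocarcinoma cells grown in DMEM with 10% FBS, and normalized data fitted to concentration-response curves.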
MCF10A rereplic: DNA re-replication induction in MCF 10a cells; MCF 10A DNA re-replication, Hoechst nuclear intensity, 48 h; Potency, µM (highest dose often 46.1 µM), inactives show top-dose activity, positive = re-replication, usual class: activators; 350,000 tested, 2.9% active; further: potency means the concentration at half of the fitted maximal effect; % of control where 0% means no effect; nearly all actives have a fitted effect of over 50% in size
IL1B secr inh: inflammasome signaling inhibition, IL-1 beta readout. THP-1 LPS/ATP IL-1B secretion, AlphaLISA, 16 h; hits give low values. 360,000 tested, 4.7% active. activity change, % at 57.5 µM. AID 743279; in the data active means activity change below about -50%; inconclusive means mostly about -30% to -49%; further: on the % scale 0 is the no-effect control and ±100 the full control effect
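THP-1 cells pretreated 1 hr with compounds (up to 57.5 uM final), then stimulated with LPS (250 ng/mL final) plus ATP (1.25 mM final); secreted IL-1B measured by AlphaLISA after 16 hr, decreased signal indicating inhibition.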
SW480 rerep: inducers of DNA re-replication in SW480 colon cancer cells. SW480 DNA re-replication, Hoechst DNA content imaging, 48 h. Potency, µM (highest dose often 46.1 µM), for the others: at the highest dose re-replication activation, usual class: activators. 340,000 tested, 1.8% active; further: potency means the concentration at half of the fitted maximal effect; % of control where 0% means no effect; nearly all actives have a fitted effect of over 55% in size
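Cells (250 per well) received 23 nL compound or DMSO by pin tool and were kept 48 hr at 37 C, 5% CO2. Nuclei were then stained with Hoechst for 40 min and scanned for DNA content.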
KB-V1 MDR tox: kills drug-selected multidrug resistant KB-V1 cells | KB-V1 MDR cells viability, CellTiter-Glo, 72 h | Potency, µM (highest dose often 46.1 µM), hits mostly cytotoxic | 400,000 tested, 3.4% active | AID 1347076; further: potency means the concentration at half of the fitted maximal effect; on the % scale 0 is the no-effect control and ±100 the full control effect; nearly all actives have a fitted effect of over 60% in size
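Cytotoxicity toward P-gp-expressing KB-V1 cells was determined as loss of CellTiter-Glo luminescence after 72 h at 37 degrees C. Compounds were tested in quantitative HTS format across a concentration range, with curves fitted to normalized data.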
Starred values were filed as active, the others as inactive; [ ] = another dose, or the depositor's remark. Unless noted, the call rests on the fitted dose curve; in most records, active means well fitted curve in the direction sought with a large enough effect; inconclusive means small, poorly fitted or top-dose-only effect, or another doubt; inactive means no such curve, though single readings can be large; an effect the other way counts as inactive or inconclusive.

COc1ccc(Cl)cc1NC(=O)CN(C)CC(=O)Nc1ccccc1-c1ccccc1 was read as KB-3-1 tox inactive, MCF10A rereplic inconclusive, IL1B secr inh -2.7, SW480 rerep 7.6% and KB-V1 MDR tox 9.2µM*.
Screening COc1ccc2nc(C)cc(NCc3cccc(C(F)(F)F)c3)c2c1 returned KB-3-1 tox inactive, MCF10A rereplic 20.6µM*, IL1B secr inh -96.0*, SW480 rerep 23.1µM* and KB-V1 MDR tox inconclusive.
O=C(CN1C(=O)CSc2ccc(S(=O)(=O)N3CCOCC3)cc21)NCCCN1CCCCC1 was read as KB-3-1 tox inactive, MCF10A rereplic 1.3%, IL1B secr inh 11.7, SW480 rerep -1.4% and KB-V1 MDR tox inconclusive.
COc1ccc(C=C2SC(=O)NC2=O)cc1OC was read as KB-3-1 tox inactive, MCF10A rereplic 13.7%, IL1B secr inh -4.6, SW480 rerep -4.8% and KB-V1 MDR tox inactive.
`Cc1ccc(C)c(NC(=S)Nc2cccc3cnccc23)c1` gave KB-3-1 tox inconclusive, MCF10A rereplic inconclusive, IL1B secr inh 31.7, SW480 rerep 13µM* and KB-V1 MDR tox inconclusive.
For O=C(O)c1ccc(C=C(c2nc3ccccc3s2)c2nc3ccccc3s2)cc1 the results were KB-3-1 tox inconclusive, MCF10A rereplic 18.4µM*, IL1B secr inh -108.4*, SW480 rerep 6.3% and KB-V1 MDR tox inconclusive.
Screening C=CCc1c(C)nc(-c2ccccc2)nc1N/N=C/c1ccccc1 returned KB-3-1 tox inactive, MCF10A rereplic inconclusive, IL1B secr inh -14.3, SW480 rerep -66.4% and KB-V1 MDR tox inactive.
Screening O=C1CC(NS(=O)(=O)c2cccnc2)CN1c1ccc(Cl)cc1 (stereo not drawn) returned KB-3-1 tox inactive, MCF10A rereplic -1.6%, IL1B secr inh 2.0, SW480 rerep 0.2% and KB-V1 MDR tox inactive.
`CCC(C)(C)NC(=O)C1CCN(c2nc(OC)nc(OC)n2)CC1` gave KB-3-1 tox inactive, MCF10A rereplic -5.6%, IL1B secr inh 11.6, SW480 rerep -7.6% and KB-V1 MDR tox inactive.
Cc1ccc(CNC(=O)C2(NC(=O)Nc3ccc(C)cc3)CCCCC2)cc1 was read as KB-3-1 tox inactive, MCF10A rereplic -3.3%, IL1B secr inh -10.3, SW480 rerep 16.4µM* and KB-V1 MDR tox inconclusive.
For CS(=O)(=O)N(CCC#N)Cc1ccc(/C=C2\C(=O)Nc3ccccc32)o1 the results were KB-3-1 tox inactive, MCF10A rereplic 1.1%, IL1B secr inh -78.4*, SW480 rerep -3.4% and KB-V1 MDR tox inactive.
CC1(Cc2cccc(C(F)(F)F)c2)C(=O)Nc2ccc(-c3ccc(F)c(Cl)c3)cc21 (stereo not drawn) was read as KB-3-1 tox inactive, IL1B secr inh -69.8* and KB-V1 MDR tox inactive.
For COc1ccc(/C=N/NC(=O)c2[nH]nc3c2CCc2ccccc2-3)cc1OC the results were KB-3-1 tox inconclusive, MCF10A rereplic 5.17µM*, IL1B secr inh 116.2, SW480 rerep inconclusive and KB-V1 MDR tox inactive.
For O=[N+]([O-])c1cccc2ccc(/C=C/c3ccc(Cl)cc3)nc12 the results were KB-3-1 tox inactive, MCF10A rereplic 2.1%, IL1B secr inh -11.2, SW480 rerep -7.3% and KB-V1 MDR tox inconclusive.
`NCC(=O)Nc1ccc(Br)cc1` gave KB-3-1 tox inactive, MCF10A rereplic -1.0%, IL1B secr inh 15.3, SW480 rerep 4.9%[1.84 µM] and KB-V1 MDR tox inactive.
For COC(=O)c1ccc(CSc2nnc3ccc4ccccc4n23)cc1 the results were KB-3-1 tox inactive and KB-V1 MDR tox inactive.
COc1ccc(-n2c(=O)c3c(c4cc(OC)ccc4n3C)n(Cc3cccc(OC)c3)c2=O)cc1 was read as KB-3-1 tox inactive and KB-V1 MDR tox inactive.
For COc1cccc(C(=O)NCCS(=O)(=O)N2CCC(C)CC2)c1 the results were KB-3-1 tox inactive, MCF10A rereplic 6.2%, IL1B secr inh -4.3, SW480 rerep -4.2% and KB-V1 MDR tox 23.1µM*.
COc1ccc(-c2ccc(/C=C(\NC(=O)c3ccccc3)C(=O)N3CCOCC3)o2)cc1 was read as KB-3-1 tox inactive, MCF10A rereplic inconclusive, IL1B secr inh -56.7*, SW480 rerep 0.5% and KB-V1 MDR tox inconclusive.
`COc1ccc(C(=O)c2ccc(Cl)cc2)cc1` gave KB-3-1 tox inactive, MCF10A rereplic 1.1%, IL1B secr inh 0.0, SW480 rerep -5.2% and KB-V1 MDR tox inactive.
`CC1CCN(c2ccc(S(=O)(=O)NC3=NCCCCC3)cc2[N+](=O)[O-])CC1` gave KB-3-1 tox inconclusive, MCF10A rereplic 16.8%, IL1B secr inh -5.8, SW480 rerep -11.3% and KB-V1 MDR tox 20.6µM*.
O=C(Nc1ccc(-n2nncc2-c2ccco2)cc1)c1cccc(F)c1 was read as KB-3-1 tox inactive, MCF10A rereplic inconclusive, IL1B secr inh inconclusive, SW480 rerep -0.7% and KB-V1 MDR tox 16.4µM*.
O=C1C(Cc2ccc(F)cc2)SC(=Nc2ccccc2)N1c1ccccc1 (stereo not drawn) was read as KB-3-1 tox inactive, MCF10A rereplic 23.2%, IL1B secr inh 0.0 and KB-V1 MDR tox inconclusive.
`COc1cccc(N2CCN(C(=O)C3CCCN(S(=O)(=O)c4ccc(Br)s4)C3)CC2)c1` (stereo not drawn) gave KB-3-1 tox inactive and KB-V1 MDR tox inactive.
For CCOC(=O)c1c(C)oc2ccc(N(C(C)=O)S(=O)(=O)c3c(C)cc(C)cc3C)cc12 the results were KB-3-1 tox 23.1µM* and KB-V1 MDR tox 4.11µM*.
Screening COc1ccc(/C=C2/C(=O)ON=C2C)cc1Cl returned KB-3-1 tox inactive, MCF10A rereplic inconclusive, IL1B secr inh -25.1, SW480 rerep inconclusive and KB-V1 MDR tox inactive.
Screening CCN(C(=O)C1CCN(S(=O)(=O)c2ccc3c(c2)CCCN3C(=O)C2CCC2)CC1)c1cccc(C)c1 returned KB-3-1 tox inactive and KB-V1 MDR tox inactive.
COc1ccc(/C=C/c2nc3ccccc3c(=O)o2)cc1 was read as KB-3-1 tox inactive, MCF10A rereplic 5.0%, IL1B secr inh 17.4, SW480 rerep -1.7% and KB-V1 MDR tox inactive.
`CC1(Cc2cc(Cl)ccc2C(F)(F)F)C(=O)Nc2ccc(-c3ccc(F)c(Cl)c3)cc21` (stereo not drawn) gave KB-3-1 tox inactive, IL1B secr inh -28.2 and KB-V1 MDR tox inactive.
Screening Cn1c(SCc2c(F)cccc2Cl)nc2c(c1=O)SCC2 returned KB-3-1 tox inactive, MCF10A rereplic inconclusive, IL1B secr inh -58.6*, SW480 rerep 1.7% and KB-V1 MDR tox inconclusive.
Screening Cc1c(Nc2cc(Cl)c3nonc3c2[N+](=O)[O-])c(=O)n(-c2ccccc2)n1C returned KB-3-1 tox inconclusive, MCF10A rereplic inconclusive, IL1B secr inh -104.6*, SW480 rerep -0.7% and KB-V1 MDR tox inactive.

Bioassay records (PubChem BioAssay)
